PubChem BioAssay (NCATS)
Results filed as inconclusive are left out. Activity calls are given as the source filed them. Calls follow the shape of the dose curve; as a rule, active = well fitted curve in the direction sought with a large enough effect; inconclusive = small, poorly fitted or top-dose-only effect, or another doubt; inactive = no such curve, though single readings can be large; an effect the other way counts as inactive or inconclusive.

Assays:
[1] = Quantitative High-Throughput drug screen in 47 multiple myeloma cell lines against the NCATS MIPE library collection: JJN3_DSMZ cell viability assay (AID 1918966; also: nearly all actives have a fitted effect of over 50% in size; also: potency is read from the fitted curve at half-maximal effect)
Procedure, shortened: (§1)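 CellTiter-Glo ATP luminescence gave viability after 48 h compound treatment at 37C of 500 multiple myeloma cells per well. Normalisation used DMSO-only wells as 100% and media-only wells as 0% viability; primary qHTS of approved and investigational drugs.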

[2] = Quantitative High-Throughput drug screen in 47 multiple myeloma cell lines against the NCATS MIPE library collection: H1112_PLB cell viability assay (AID 1918967; also: nearly all actives have a fitted effect of over 30% in size)
Procedure, shortened: as §1

[3] = Quantitative High-Throughput drug screen in 47 multiple myeloma cell lines against the NCATS MIPE library collection: KMS26_JCRB cell viability assay (AID 1918975); also: nearly all actives have a fitted effect of over 45% in size; also: potency is read from the fitted curve at half-maximal effect
Procedure, shortened: (§2)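 Steps: seed 500 cells per well; pin-transfer MIPE 4.0 library; incubate 48 h at 37C, 5% CO2, humidified; add CellTiter-Glo, 5 min room temperature; read luminescence.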

[4] = Quantitative High-Throughput drug screen in 47 multiple myeloma cell lines against the NCATS MIPE library collection: NCIH929_DSMZ cell viability assay (AID 1918978); also: nearly all actives have a fitted effect of over 35% in size; also: potency is read from the fitted curve at half-maximal effect
Procedure, shortened: (§3)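 Cells were exposed to library compounds for 48 hours, after which ATP was measured by CellTiter-Glo. Signal was taken as median relative luminescence units.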

[5] = Quantitative High-Throughput drug screen in 47 multiple myeloma cell lines against the NCATS MIPE library collection: OCIMY1_PLB cell viability assay (AID 1918979); also: nearly all actives have a fitted effect of over 35% in size; also: potency is read from the fitted curve at half-maximal effect
Procedure, shortened: as §3

[6] = Quantitative High-Throughput drug screen in 47 multiple myeloma cell lines against the NCATS MIPE library collection: MM1R_ATCC cell viability assay (AID 1918981); also: nearly all actives have a fitted effect of over 35% in size; also: potency is read from the fitted curve at half-maximal effect
Procedure, shortened: as §3

[7] = Quantitative High-Throughput drug screen in 47 multiple myeloma cell lines against the NCATS MIPE library collection: L363_DSMZ cell viability assay (AID 1918984); also: nearly all actives have a fitted effect of over 40% in size; also: potency is read from the fitted curve at half-maximal effect
Procedure, shortened: as §3

[8] = Quantitative High-Throughput drug screen in 47 multiple myeloma cell lines against the NCATS MIPE library collection: Karpas25_ECACC cell viability assay (AID 1918968; also: nearly all actives have a fitted effect of over 35% in size; also: potency is read from the fitted curve at half-maximal effect)
Procedure, shortened: as §1

[9] = Quantitative High-Throughput drug screen in 47 multiple myeloma cell lines against the NCATS MIPE library collection: KMS27_JCRB cell viability assay (AID 1918970); also: nearly all actives have a fitted effect of over 30% in size; also: potency is read from the fitted curve at half-maximal effect
Procedure, shortened: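 Each line is seeded at 500 cells per well and treated with library compounds for 48 hours under 37 °C, 5% CO2. CellTiter-Glo is then added for 5 min at room temperature before median relative luminescence is recorded.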

[10] = Quantitative High-Throughput drug screen in 47 multiple myeloma cell lines against the NCATS MIPE library collection: KMS12BM_JCRB cell viability assay (AID 1918971); also: nearly all actives have a fitted effect of over 35% in size; also: potency is read from the fitted curve at half-maximal effect
Procedure, shortened: as §2

[11] = Quantitative High-Throughput drug screen in 47 multiple myeloma cell lines against the NCATS MIPE library collection: KMS12PE_JCRB cell viability assay (AID 1918972); also: nearly all actives have a fitted effect of over 30% in size; also: potency is read from the fitted curve at half-maximal effect
Procedure, shortened: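 Viability readout: CellTiter-Glo luminescence following 5 min room-temperature incubation with reagent. Prior exposure: 48 h, 37C, humidified 5% CO2, 500 cells per well.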

[12] = Quantitative High-Throughput drug screen in 47 multiple myeloma cell lines against the NCATS MIPE library collection: KMS21BM_JCRB cell viability assay (AID 1918974); settings: ATP luminescence, 48 h; viability: at 45.8 µM (top of the series) unless noted; also: potency is read from the fitted curve at half-maximal effect
Procedure, shortened: as §1

[13] = Quantitative High-Throughput drug screen in 47 multiple myeloma cell lines against the NCATS MIPE library collection: MM1S_ATCC cell viability assay (AID 1918980); also: nearly all actives have a fitted effect of over 45% in size; also: potency is read from the fitted curve at half-maximal effect
Procedure, shortened: as §3

[14] = Quantitative High-Throughput drug screen in 47 multiple myeloma cell lines against the NCATS MIPE library collection: OCIMY7_PLB cell viability assay (AID 1918987); also: nearly all actives have a fitted effect of over 65% in size; also: potency is read from the fitted curve at half-maximal effect
Procedure, shortened: as §3

[15] = Quantitative High-Throughput drug screen in 47 multiple myeloma cell lines against the NCATS MIPE library collection: KMS20_JCRB cell viability assay (AID 1918973); also: nearly all actives have a fitted effect of over 45% in size; also: potency is read from the fitted curve at half-maximal effect
Procedure, shortened: as §1

[16] = Quantitative High-Throughput drug screen in 47 multiple myeloma cell lines against the NCATS MIPE library collection: MMM1_PLB cell viability assay (AID 1918976)
Procedure, shortened: as §3

[17] = Quantitative High-Throughput drug screen in 47 multiple myeloma cell lines against the NCATS MIPE library collection: LP1_DSMZ cell viability assay (AID 1918982); also: nearly all actives have a fitted effect of over 35% in size; also: potency is read from the fitted curve at half-maximal effect
Procedure, shortened: as §3

[18] = Quantitative High-Throughput drug screen in 47 multiple myeloma cell lines against the NCATS MIPE library collection: KMS28PE_JCRB cell viability assay (AID 1918983); also: nearly all actives have a fitted effect of over 35% in size; also: potency is read from the fitted curve at half-maximal effect
Procedure, shortened: as §3

[19] = Quantitative High-Throughput drug screen in 47 multiple myeloma cell lines against the NCATS MIPE library collection: MOLP8_DSMZ cell viability assay (AID 1918977); also: nearly all actives have a fitted effect of over 45% in size; also: potency is read from the fitted curve at half-maximal effect
Procedure, shortened: as §3

[20] = Quantitative High-Throughput drug screen in 47 multiple myeloma cell lines against the NCATS MIPE library collection: KMS34_JCRB cell viability assay (AID 1918985); also: nearly all actives have a fitted effect of over 40% in size; also: potency is read from the fitted curve at half-maximal effect
Procedure, shortened: as §3

Cc1cnc(Nc2ccc(OCCN3CCCC3)cc2)nc1Nc1cccc(S(=O)(=O)NC(C)(C)C)c1
inactive: Potency [2] | Potency [3] | Potency [4] | Potency [5] | Potency [6]
active: Potency [1] 0.296 µM | Potency [7] 0.296 µM

O=C1CCC(N2C(=O)c3ccccc3C2=O)C(=O)N1 (stereo not given)
inactive: Potency [2] | Potency [8] | Potency [9] | Potency [11] | Potency [5]
active: Potency [10] 18.7 µM

CN(C)c1ccc(Nc2nc(N)n(C(=O)c3c(F)cccc3F)n2)cc1
inactive: Potency [5]
active: Potency [1] 20.9 µM | Potency [8] 26.4 µM | Potency [9] 23.5 µM | Potency [11] 16.6 µM | Potency [12] 2.35 µM | Potency [4] 26.4 µM | Potency [13] 14.8 µM | Potency [6] 18.7 µM | Potency [7] 20.9 µM | Potency [14] 2.35 µM

CS(=O)(=O)c1cccc(CNc2nc(Nc3ccc4c(c3)CCC(=O)N4)ncc2C(F)(F)F)c1
active: Potency [1] 16.6 µM | Potency [11] 4.69 µM | Potency [15] 14.8 µM | Potency [3] 18.7 µM | Potency [16] 23.5 µM | Potency [4] 10.5 µM | Potency [5] 16.6 µM | Potency [13] 18.7 µM | Potency [6] 20.9 µM | Potency [17] 18.7 µM | Potency [18] 23.5 µM | Potency [7] 6.62 µM | Potency [14] 14.8 µM

NC(=O)c1cnccn1
inactive: Potency [1] | Potency [8] | Potency [9] | Potency [5] | Potency [6] | Potency [17] | Potency [18] | Potency [7]

COc1ccccc1[C@H](c1cccc2ccccc12)[C@@](C)(C#N)C(=O)N1CCC(c2cccc(C(F)(F)F)c2)CC1
active: Potency [1] 6.62 µM | Potency [8] 3.72 µM | Potency [9] 3.32 µM | Potency [10] 2.35 µM | Potency [15] 1.18 µM | Potency [12] 9.35 µM | Potency [3] 7.43 µM | Potency [16] 11.8 µM | Potency [13] 5.9 µM | Potency [6] 4.69 µM | Potency [18] 4.18 µM | Potency [14] 5.9 µM

Cc1c(CN2CCN(C(=O)C(C)C)CC2)sc2c(N3CCOCC3)nc(-c3cnc(N)nc3)nc12
active: Potency [1] 0.209 µM | Potency [9] 0.0187 µM | Potency [10] 0.0296 µM | Potency [11] 0.296 µM | Potency [15] 0.418 µM | Potency [12] 0.526 µM | Potency [3] 0.264 µM | Potency [19] 0.0372 µM | Potency [4] 0.0166 µM | Potency [13] 0.132 µM | Potency [6] 0.0469 µM | Potency [18] 0.0662 µM | Potency [7] 0.0209 µM | Potency [14] 1.66 µM

CC1(C)Cc2c(-c3ccccc3)c(-c3ccc(Cl)cc3)c(CC(=O)O)n2C1
active: Potency [1] 20.9 µM | Potency [10] 20.9 µM | Potency [19] 20.9 µM | Potency [5] 23.5 µM | Potency [13] 26.4 µM

COc1cc(Nc2ncc3c(n2)-c2ccc(Cl)cc2C(c2c(F)cccc2OC)=NC3)ccc1C(=O)O
inactive: Potency [1] | Potency [2] | Potency [10] | Potency [4] | Potency [5] | Potency [6] | Potency [17] | Potency [7]

COc1c(Cl)cc2c([nH]c3cnccc32)c1NC(=O)c1cccnc1C
active: Potency [1] 18.7 µM | Potency [9] 11.8 µM | Potency [10] 14.8 µM | Potency [11] 20.9 µM | Potency [3] 13.2 µM | Potency [4] 0.743 µM | Potency [6] 14.8 µM | Potency [17] 7.43 µM | Potency [7] 0.743 µM | Potency [20] 3.32 µM | Potency [14] 2.09 µM
inactive: Potency [19] | Potency [5]

CC(c1cc2ccccc2s1)N(O)C(N)=O (stereo not given)
inactive: Potency [2] | Potency [8] | Potency [9] | Potency [11] | Potency [15] | Potency [3] | Potency [19] | Potency [4] | Potency [5] | Potency [13] | Potency [6] | Potency [18]

Cc1c(CCOc2ccc(C(=O)O)cc2)c2cc(Cl)ccc2n1C(c1ccccc1)c1ccccc1
inactive: Potency [2] | Potency [11] | Potency [15] | Potency [4] | Potency [5] | Potency [14]
active: Potency [8] 20.9 µM | Potency [10] 16.6 µM | Potency [13] 9.35 µM | Potency [6] 11.8 µM | Potency [18] 23.5 µM

COc1ccc([C@@H]2CC(=O)c3c(O)cc(O[C@@H]4O[C@H](CO[C@@H]5O[C@@H](C)[C@H](O)[C@@H](O)[C@@H]5O)[C@@H](O)[C@H](O)[C@@H]4O)cc3O2)cc1O
inactive: Potency [2] | Potency [9] | Potency [10] | Potency [11] | Potency [4] | Potency [5] | Potency [6] | Potency [17] | Potency [18] | Potency [7] | Potency [20]
active: Potency [14] 6.62 µM

NS(=O)(=O)c1cc2c(cc1Cl)NC=NS2(=O)=O
active: viability [12] 201%
inactive: Potency [2] | Potency [8] | Potency [9] | Potency [11] | Potency [15] | Potency [3] | Potency [19] | Potency [6] | Potency [18] | Potency [7] | Potency [20] | Potency [14]
